Compounds with a hit are over-represented: about 2.8% of the library has one in this group of screens.
RGS4 inhibitor: Inhibitors of Regulator of G Protein Signaling (RGS) 4: qHTS; AID 504845, 2011; actives 0.039% (n = 390,000); Potency, µM (series often up to 114 µM), without a hit: at the highest dose activity change, negative = inhibition, most hits filed as inhibitors; Transcreener GDP fluorescence polarization, RGS4-accelerated GTP hydrolysis; Regulator of G-protein signaling 4 (Homo sapiens), P49798; active = well fitted inhibition curve with a large enough effect; inconclusive = small, poorly fitted or top-dose-only effect; inactive = no such curve, though single readings can be large or run the other way; also: potency is read from the fitted curve at half-maximal effect; % is scaled to controls: 0 for no effect and ±100 for the full control effect; nearly all actives have a fitted effect of over 75% in size
Target sequence (P49798 whole entry, looked up): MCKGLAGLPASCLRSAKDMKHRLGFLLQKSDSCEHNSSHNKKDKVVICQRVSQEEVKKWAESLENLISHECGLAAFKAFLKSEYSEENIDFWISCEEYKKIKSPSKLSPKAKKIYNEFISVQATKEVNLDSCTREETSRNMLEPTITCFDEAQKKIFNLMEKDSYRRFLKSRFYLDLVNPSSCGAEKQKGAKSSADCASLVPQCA
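MLSMR compounds (23 nl, pin-transferred) preincubated 10 min at room temperature with a 500nM (2x) first reagent, then RGS4 at 900nM (2x) plus Transcreener GDP mix added; fluorescence polarization (620/688 nm) read before and after 90 min at 30 °C.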
D3 ag: qHTS of D3 Dopamine Receptor Agonist: qHTS | max activation, % | D3R DiscoveRx beta-arrestin cells, luminescence, 90 min | actives 0.58% (n = 410,000) | D(3) dopamine receptor (Homo sapiens), P35462; in the data active = max activation above about 30%; also: 0% is about no effect
Target sequence (P35462 whole entry, looked up): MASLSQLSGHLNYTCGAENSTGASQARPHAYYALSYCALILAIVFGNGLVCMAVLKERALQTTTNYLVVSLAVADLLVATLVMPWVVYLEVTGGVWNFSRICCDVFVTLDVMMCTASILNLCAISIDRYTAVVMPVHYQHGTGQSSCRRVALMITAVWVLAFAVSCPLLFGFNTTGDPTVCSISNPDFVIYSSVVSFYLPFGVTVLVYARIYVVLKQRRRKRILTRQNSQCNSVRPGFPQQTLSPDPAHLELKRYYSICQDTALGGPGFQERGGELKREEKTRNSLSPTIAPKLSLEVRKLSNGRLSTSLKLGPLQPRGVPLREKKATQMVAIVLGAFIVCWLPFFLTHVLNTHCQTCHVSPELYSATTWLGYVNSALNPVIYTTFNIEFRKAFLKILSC
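Agonist mode: compounds and dopamine controls were applied to plated cells for 90 min at 37 degrees C after an overnight attachment at 1500 cells/well. Luminescent read-out followed 30 - 60 minutes at room temperature with DiscoveRx detection reagent.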
PI4K2A inh: qHTS for small molecular inhibitors of PI4K2A; Phosphatidylinositol 4-kinase type 2-alpha (Homo sapiens), Q9BTU6; purified PI4K2A, ADP-Glo luminescence, 1 h; stronger effect = lower value; activity change, negative = inhibition, % at 76.9 µM; actives 0.13% (n = 420,000); AID 1346378, 2018; in the data active = activity change below about -50%; inconclusive = mostly about -30% to -49%;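 also: -100% = wells without enzyme as full effect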
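ADP-Glo luminescence measured ADP generated by PI4K2A enzyme (4 ug/mL before mixing) with 1.2 mM PI substrate (pre-mix) and 300 microM ATP (pre-mix). Tris pH7.5 buffer with MgCl2, Triton X-100; 1 h reaction at ambient temperature.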
pAkt inh: HTS Assay for Inhibitors of Akt Phophorylation: Primary Screen | Neuro2A IGF-stimulated pAkt S473 HTRF, 20 min; stronger effect = lower value | activity change, % for hits at 50 µM | AID 651550, 2012 | actives 0.32% (n = 360,000); in the data active = activity change below about -80%; inconclusive = mostly about -51% to -80%; also: % is scaled to controls: 0 for no effect and ±100 for the full control effect
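Neuro2A cells in DMEM with 0.5% FBS, overnight at 37 deg C, given compound at single 50 µM final, then IGF (6 nM final) for 20 min at 37 deg C. Lysed; phospho-Akt Ser473 by HTRF after 24 h, 665/615 ratio.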
LDHA block: qHTS assay for inhibitors of human lactate dehydrogenase; L-lactate dehydrogenase A chain (Homo sapiens), P00338; purified LDHA, NADH/diaphorase-resazurin fluorescence; stronger effect = lower value; activity change, % (values are at about 110 or 230 µM); actives 0.15% (n = 480,000); AID 1347041, 2019; in the data active = activity change below about -30%; inconclusive = mostly about -25% to -30%;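 also: plate controls were DMSO wells for no effect and wells without enzyme for full effect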
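Resorufin fluorescence (ex540/em590), read at 0 and 20 min after diaphorase/resazurin addition, reports the NADH left after a 5 min room-temperature reaction of 2 nM human LDH5 with 0.06 mM NADH and 0.2 mM pyruvate.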
DRD3 antagonist: qHTS of D3 Dopamine Receptor Antagonist: qHTS. AID 652054, 2013. max response, negative = inhibition, %. actives 2.5% (n = 360,000). D3R cells, DiscoveRx beta-arrestin luminescence, antagonist mode; stronger effect = lower value. D(3) dopamine receptor (Homo sapiens), P35462; in the data active = max response below about -50%; inconclusive = no clear call, values can overlap the other calls; also: % is scaled to controls: 0 for no effect and ±100 for the full control effect
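Cells plated overnight at 1500 cells/well, then exposed to library compounds with dopamine controls for 90 minutes at 37 degrees C. DiscoveRx reagent added for 30–60 minutes at room temperature; luminescence read, quantitative HTS format.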
Numbers without * were called inactive; i = inactive; ? = inconclusive; · = no result shown; ! = not active in a repeat; [ ] = remark or other dose.

SMILES	RGS4 inhibitor	D3 ag	PI4K2A inh	pAkt inh	LDHA block	DRD3 antagonist
COc1ccccc1C1NC(c2ccccc2OC)C(C)C(=O)C1C (stereo not drawn)	6%	-13	1	i	0	-20
COc1ccccc1CN(C)C(=O)c1cc(-c2cc(OC)c(OC)c(OC)c2)nc2ccccc12	-8%	14	5	i	-3	33
CS(=O)(=O)N1CCC(C(=O)NCCN2CCN(Cc3ccccc3)CC2)CC1	25%	-2	3	i	-6	-101*
CC1CCc2c(sc(NC(=O)c3cccs3)c2C(=O)O)C1 (stereo not drawn)	-5%	-10	0	i	-40*	-10
CCOC(=O)c1cc2c(=Cc3ccc(N(C)C)cc3)c3ccccc3n2[n+]1C	?	-10	-51*	i	39	-5
CN(C)CCNC(=O)Cn1ccc2cc(S(=O)(=O)N3CCCCCC3)ccc21	20%	-16	2	i	-3	-55*
CN(C)CCOc1cc(Cl)cc(Cl)c1	-3%[11.4 µM]	-12	-1	i	-2	-64*
CN(CC1COc2ccccc2O1)S(=O)(=O)N1CCOCC1 (stereo not drawn)	·	·	·	·	-17	·
Cc1ccc(C)c(NC(=O)Cn2c(-c3nonc3N)nc3ccccc32)c1	-8%	3	2	·	-33*!	·
CCN(Cc1ccc2c(c1)OCCO2)C(=O)CSc1nc(C)nc2sc(C)c(C)c12	18%	31*	-17	i	-5	54
O=C(Nc1ccc(F)c(C(F)(F)F)c1)c1ccccc1-c1ccccc1	·	·	·	·	9	·
COC(=O)C1CCN(S(=O)(=O)NCc2ccnc(Oc3ccc(OC)cc3)c2)CC1	·	·	·	·	-1	·
O=C(NC12CC3CC(CC(C3)C1)C2)c1cccc(I)c1	·	·	·	·	-3	·
O=S(=O)(c1cccc2nsnc12)N1CCCCCC1c1cccc(F)c1 (stereo not drawn)	·	·	·	·	-1	·
COc1ccccc1CCc1nnc(CCC(=O)NCC[C@@H]2C[C@@H]3C=C[C@H]2C3)o1	-19%	3	-3	i	-1	-62*
CCN1CCN(c2nc(Nc3cccc(C)c3)nc(N)c2[N+](=O)[O-])CC1	-14%	-46	0	i	-4	-65*
O=C(NCc1ccccc1)c1nc(S(=O)(=O)Cc2ccc(F)cc2)ncc1Cl	?	-23	4	·	0	·
Cc1cc(C)c2c(=O)cc(C(=O)Nc3nnc(C)s3)oc2c1	·	·	·	·	1	·
CC1CCN(C(=O)CSc2nc3ccccc3[nH]2)CC1	7%	-38	1	i	-4	-53*
O=C(OCc1ccccc1)c1c[nH]c2ccccc12	·	·	·	·	13	·
CC1CCCN(CCCCOc2cccc(Br)c2)C1 (stereo not drawn)	20%	-9	-2	i	-7	-83*
COc1ccc(NS(=O)(=O)c2cccc(C(=O)NCC(c3ccc(OC)cc3)N3CCCC3)c2)cc1 (stereo not drawn)	13%	-13	2	i	-7	?
Fc1ccc(CNC(=S)NCCc2cccc(Cl)c2)cc1	·	·	·	·	3	·
COc1ccc(C(NC(=O)C2CCN(CCOc3ccc(F)cc3)CC2)c2cccs2)cc1 (stereo not drawn)	·	-24	-4	i	-8	-68*
O=C(N/N=C/c1ccc(Cl)c([N+](=O)[O-])c1)C1CC1	-2%[11.4 µM]	-2	-2	i	-3	-8
SMILES	RGS4 inhibitor	D3 ag	PI4K2A inh	pAkt inh	LDHA block	DRD3 antagonist
Cc1ccc(C(=O)/C=C/c2cc(Br)c(O)c(Br)c2)cc1	·	·	·	·	19	·
Cc1cc(NCc2ccccc2)nc(N2CCOCC2)n1	-33%	-3	-4	-113%*	1	28
O=C(NN=Cc1ccc2c(c1)OCO2)NN=Cc1ccc2c(c1)OCO2	10%	46*	-13	i	-8	45
COc1ccc(CN2CCN(Cc3ccccc3)C(CCO)C2)cc1OC (stereo not drawn)	0%	-21	1	i	-5	-72*
N#Cc1ccc(N)cc1OCCCN1CCCCC1	-9%	-25	2	i	-4	-52*
CCCCCSc1nnc2c(n1)OC(C)N(C(C)=O)c1ccccc1-2 (stereo not drawn)	13%	-12	6	i	-13	-68*
CCn1cc2c(C(F)(F)F)cc(=O)n(CCC(=O)O)c2n1	·	·	·	·	3	·
CSc1cccc(NC(=O)c2ccc(CN3CCc4ccccc4C3)cc2)c1	8%	-7	3	i	-8	-96*
CC1CCN(S(=O)(=O)c2ccc(NC(=O)CN3CCN(c4ccccc4)CC3)cc2)CC1	-3%	110*	2	i	-7	12
Cc1cccc(C)c1OCC(O)CN1CCc2ccccc2C1 (stereo not drawn)	-9%	-40	0	i	-2	-67*
O=C1N(c2ccccc2C(F)(F)F)O[C@@]1(c1ccccc1)C1CCCCC1	0%	-18	-2	i	2	-57*
O=S(=O)(c1ccc(OCC(O)CN2CCc3ccccc3C2)cc1)N1CCOCC1 (stereo not drawn)	23%	4	4	i	0	-57*
CC(C)c1ccc(NC(=O)CN2CCN(c3ccccn3)CC2)cc1	29%	9	5	i	-4	-13
c1ccc(Nc2nc(N3CCNCC3)nc(N3CCOCC3)n2)cc1	17%	-1	5	i	-4	-79*
c1ccc(Cn2nnnc2C(c2cccs2)N2CCCCCC2)cc1 (stereo not drawn)	7%	-12	-2	i	-7	-20
COc1cc(OC)cc(-c2c(C#Cc3ccsc3)c3cc(-c4ccc(OC)c(F)c4)ccc3n2C)c1	1%	50*	-3	i	2	1
O=[N+]([O-])c1cccc(/C=C/c2nc(C=Nc3ccccc3)c(O)o2)c1	-4%	31*	6	i	-2	31
O=S(=O)(Nc1nc2ccccc2nc1NC1CCCCC1)c1ccc(F)cc1	·	·	·	·	-2	·
OCC1(Cc2ccccc2)CCN(Cc2cccc(F)c2F)CC1	22%	-21	1	i	-3	-130*
